According to PubChem BioAssay:
For part of these data: Results with a measured potency or affinity are listed apart. Activity calls are given as the source filed them. Unless noted, the limit is not given here; nearly all actives have IC50 up to about 0.98 µM.

System: not listed separately
Experiment: inhibition of 3D7 malaria parasite growth – strain 3D7 (AID 2306; call rule not given here;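 also: 0% = DMSO wells and 100% = chloroquine plus artemisinin control wells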)
Conditions: P. falciparum 3D7 erythrocytic growth, LDH absorbance, 72 h; at 2 µM; active compounds read high

Row | Structure (SMILES) | growth inhibition
1 | COc1ccc(CNC(=O)c2cnc3c(O)cccc3c2Nc2cccc(NC(=O)c3ccc(Cl)c([N+](=O)[O-])c3)c2)cc1 | 86% (active)
2 | C=CCN1C(=O)C(=Cc2cc(Br)ccc2O)SC1=Nc1ccccc1 | 96% (active)
3 | O=C(Nc1ccc(F)cc1)NC1CCN(c2ccnc3cc(Cl)ccc23)C1 (stereo unspecified) | 101% (active)
4 | CC(C)c1ccc(CN2CCC(NC(=O)c3ccc(-c4cccc(F)c4)s3)CC2)cc1 | 83% (active)
5 | O=C(Nc1ccc(OC2CCN(Cc3ccccc3)C2)c(Cl)c1)c1ccco1 (stereo unspecified) | 95% (active)
6 | CN1CCN(Cc2cccc(-c3cc4nccc(Nc5ccc(Oc6ccccc6)cc5)c4cc3Cl)c2)CC1 | 101% (active)
7 | COc1ccc(CC(=O)NC(CCCN2CCC(c3ccccc3)CC2)c2ccc(Cl)c(Cl)c2)cc1OC (stereo unspecified) | 82% (active)
8 | NC1CCN(Cc2cccc(-c3cccc(-c4nc5ccccc5[nH]4)c3)c2)C1 (stereo unspecified) | 100% (active)
9 | COc1c(Br)cc(Br)cc1C(C)=O | 95% (active)
10 | N[C@@H](CCNC1CCN(c2cccc(C(F)(F)F)c2)CC1)Cc1ccc(F)c(F)c1 | 101% (active)
11 | COc1ccc(CN2CCCN(Cc3cccc(NC(=O)c4ccc(Cl)c(Cl)c4)c3)CC2)cc1 | 86% (active)
12 | CN(C)CCOc1cc(O)c2c(c1)OC(C)(C)C=C2c1cccs1 | 99% (active)
13 | COc1nc(-n2ccc(=N)cc2)nc2ccccc12 | 90% (active)
14 | CCC(C)C(COC(=O)c1cc(OC)c(OC)c(OC)c1)N(C)CCN(C)C(COC(=O)c1cc(OC)c(OC)c(OC)c1)C(C)CC (stereo unspecified) | 84% (active)
15 | CSc1ccc(C=CC(=O)NC(=O)c2ccccc2O)cc1 | 97% (active)
16 | O=C(N[C@@H](CC1CCCCC1)C(=O)NCc1cccc2ccccc12)c1ccc(O)c(-c2ccc(Cl)c(Cl)c2)c1 | 97% (active)
17 | Cc1ccc(C(C)C)c(Oc2cnc(NC(CO)c3ccccc3)nc2N)c1 (stereo unspecified) | 95% (active)
18 | CS(=O)(=O)CCNCc1nc(-c2ccc3c(=O)[nH]cnc3c2)cs1 | 86% (active)
19 | CN1CCN(c2cccc(-c3nnc(-c4ccc(OCC(=O)NCc5ccc(C(F)(F)F)cc5)c([N+](=O)[O-])c4)o3)c2)CC1 | 90% (active)
20 | COC(=O)c1sc2ccccc2c1NC(=O)c1ccc(C)c(C)c1 | 88% (active)
21 | c1ccc(CN2CCN(c3cc(-c4cncc(-c5ccccc5)c4)nc(-c4ccccc4)n3)CC2)cc1 | 88% (active)
22 | CCC(C)CN1CCN(c2ccc(NC(=O)c3cccs3)cc2)CC1C (stereo unspecified) | 94% (active)
23 | COc1ccc2nc3cc(Cl)ccc3c(Nc3ccc(O)c(CN4CC5CCC(CC5)C4)c3)c2c1 | 102% (active)
24 | CC(C)(O)CC(C)(C)c1cc(Cl)ccc1O | 96% (active)
25 | COc1ccc(NS(=O)(=O)c2ccc(C(=O)Nc3ccc(OC(F)(F)F)cc3)cc2)cc1N1CCN(CC2CC2)CC1 | 89% (active)
26 | COc1ccc2nccc([C@@H](O)CN3CCC(NC(=O)c4cc5cccnc5[nH]4)CC3)c2c1 | 94% (active)

Target: Calcium-dependent protein kinase 1 (Plasmodium falciparum (isolate 3D7)) (UniProt P62344)
Sequence (P62344 whole entry, looked up): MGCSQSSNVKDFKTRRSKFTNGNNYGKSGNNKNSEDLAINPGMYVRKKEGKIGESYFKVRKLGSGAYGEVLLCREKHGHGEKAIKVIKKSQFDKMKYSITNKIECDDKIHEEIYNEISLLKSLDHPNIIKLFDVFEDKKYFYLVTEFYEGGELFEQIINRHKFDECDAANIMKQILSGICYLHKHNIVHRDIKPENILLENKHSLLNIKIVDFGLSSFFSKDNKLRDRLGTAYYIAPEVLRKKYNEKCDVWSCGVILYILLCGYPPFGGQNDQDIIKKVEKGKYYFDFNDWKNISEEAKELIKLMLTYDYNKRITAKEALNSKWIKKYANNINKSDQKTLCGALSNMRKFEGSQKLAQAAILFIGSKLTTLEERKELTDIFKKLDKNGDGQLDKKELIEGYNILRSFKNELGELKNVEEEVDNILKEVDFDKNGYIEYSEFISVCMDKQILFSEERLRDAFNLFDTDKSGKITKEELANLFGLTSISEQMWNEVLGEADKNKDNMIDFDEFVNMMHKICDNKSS
Experiment: PfCDPK1 kinase inhibitors, biochemical, TCAMS library (AID 1159585);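 also: inhibitors leave more ATP so luminescence rises with inhibition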
Conditions: recombinant PfCDPK1, Kinase-Glo ATP depletion luminescence

Row | Structure (SMILES) | outcome
27 | CCN(CC)CCCNC(=O)/C(=C/C=C/c1cc2cc(Cl)c(Cl)cc2[nH]1)OC | inactive
28 | O=C1OC2(CN1CC1CCN(Cc3ccc(-n4ccnc4)cc3)C1)c1ccccc1-c1ccccc12 (stereo unspecified) | inactive
29 | Cc1ccc(NC(=O)c2ccc3ncccc3c2)cc1OC1CCN(CCC(C)C)CC1 | inactive
30 | Nc1ncc(-c2ccc(F)cc2)cc1-c1nc2ccc(Cl)cc2[nH]1 | inactive
31 | N#Cc1ccccc1N1CCN(C2CCC(NC(=O)c3n[nH]c4cc(C(F)(F)F)ccc34)CC2)CC1 (stereo unspecified) | inactive
32 | Cc1ccc(NC(=O)N2CCN(CCCCCNC(=O)/C=C/c3ccc(Cl)c(Cl)c3)CC2)cc1C | inactive
33 | Cc1nnc(NC(=O)c2cn(-c3ccccc3)nc2-c2ccccc2C)o1 | inactive
34 | CN1CCN(c2cc3c(cc2Cl)CCN3C(=O)Nc2ccc(NC(=O)c3ccc(C(F)(F)F)cc3)cc2)CC1 | inactive
35 | Cc1ccc(-c2ccc3c(c2)C=C(C(=O)NC2CCN(CCNC(=O)c4cccs4)CC2)CCC3)cc1 | inactive
36 | COC(=O)c1ccc(NC(=O)Nc2ccc(Cn3ncc(N4CCCNCC4)c(Cl)c3=O)cc2)cc1 | inactive
37 | CC1(C)N=C(N)N=C(N)N1OCCCOc1cc(Cl)cc(Cl)c1 | inactive
38 | O=C(Nc1ccc2ccccc2c1)c1ccc(CN2CCC(Cc3ccccc3)CC2)cc1 | inactive
39 | Cc1cc2c(cc1Cl)N(C(=O)Nc1cc(F)cc(-c3cncnc3)c1)CC2 | inactive
40 | COc1ccc(C2=CCN(c3ccc(Cl)c(Cl)c3)C2=O)cc1OCCN1CCCCC1 | inactive
41 | COc1ccc(CNC(=O)c2cnc3c(O)cccc3c2Nc2cccc(NC(=O)c3ccc(Cl)c([N+](=O)[O-])c3)c2)cc1 | inactive
42 | C=CCN1C(=O)C(=Cc2cc(Br)ccc2O)SC1=Nc1ccccc1 | inactive
43 | O=C(Nc1ccc(F)cc1)NC1CCN(c2ccnc3cc(Cl)ccc23)C1 (stereo unspecified) | inactive
44 | CC(C)c1ccc(CN2CCC(NC(=O)c3ccc(-c4cccc(F)c4)s3)CC2)cc1 | inactive
45 | O=C(Nc1ccc(OC2CCN(Cc3ccccc3)C2)c(Cl)c1)c1ccco1 (stereo unspecified) | inactive
46 | CN1CCN(Cc2cccc(-c3cc4nccc(Nc5ccc(Oc6ccccc6)cc5)c4cc3Cl)c2)CC1 | inactive

Row | Structure (SMILES) | outcome
47 | COc1ccc(CC(=O)NC(CCCN2CCC(c3ccccc3)CC2)c2ccc(Cl)c(Cl)c2)cc1OC (stereo unspecified) | inactive
48 | NC1CCN(Cc2cccc(-c3cccc(-c4nc5ccccc5[nH]4)c3)c2)C1 (stereo unspecified) | inactive
49 | COc1c(Br)cc(Br)cc1C(C)=O | inactive
50 | N[C@@H](CCNC1CCN(c2cccc(C(F)(F)F)c2)CC1)Cc1ccc(F)c(F)c1 | inactive
51 | COc1ccc(CN2CCCN(Cc3cccc(NC(=O)c4ccc(Cl)c(Cl)c4)c3)CC2)cc1 | inactive
52 | CN(C)CCOc1cc(O)c2c(c1)OC(C)(C)C=C2c1cccs1 | inactive
53 | COc1nc(-n2ccc(=N)cc2)nc2ccccc12 | inactive
54 | CCC(C)C(COC(=O)c1cc(OC)c(OC)c(OC)c1)N(C)CCN(C)C(COC(=O)c1cc(OC)c(OC)c(OC)c1)C(C)CC (stereo unspecified) | inactive
55 | CSc1ccc(C=CC(=O)NC(=O)c2ccccc2O)cc1 | inactive
56 | O=C(N[C@@H](CC1CCCCC1)C(=O)NCc1cccc2ccccc12)c1ccc(O)c(-c2ccc(Cl)c(Cl)c2)c1 | inactive
57 | Cc1ccc(C(C)C)c(Oc2cnc(NC(CO)c3ccccc3)nc2N)c1 (stereo unspecified) | inactive
58 | CS(=O)(=O)CCNCc1nc(-c2ccc3c(=O)[nH]cnc3c2)cs1 | inactive
59 | CN1CCN(c2cccc(-c3nnc(-c4ccc(OCC(=O)NCc5ccc(C(F)(F)F)cc5)c([N+](=O)[O-])c4)o3)c2)CC1 | inactive
60 | COC(=O)c1sc2ccccc2c1NC(=O)c1ccc(C)c(C)c1 | inactive
61 | c1ccc(CN2CCN(c3cc(-c4cncc(-c5ccccc5)c4)nc(-c4ccccc4)n3)CC2)cc1 | inactive
62 | CCC(C)CN1CCN(c2ccc(NC(=O)c3cccs3)cc2)CC1C (stereo unspecified) | inactive
63 | COc1ccc2nc3cc(Cl)ccc3c(Nc3ccc(O)c(CN4CC5CCC(CC5)C4)c3)c2c1 | inactive
64 | CC(C)(O)CC(C)(C)c1cc(Cl)ccc1O | inactive
65 | COc1ccc(NS(=O)(=O)c2ccc(C(=O)Nc3ccc(OC(F)(F)F)cc3)cc2)cc1N1CCN(CC2CC2)CC1 | inactive
66 | COc1ccc2nccc([C@@H](O)CN3CCC(NC(=O)c4cc5cccnc5[nH]4)CC3)c2c1 | inactive
